Among all 1,400 compounds or so, fewer than 10 were called active. Roughly 11% stayed inconclusive and do not appear here. The call rests on the fitted dose curve. The list is a sample of the results.
experiment: Assay for Inhibitors of Influenza NS1 Protein Function: Hit Validation; conditions: influenza NS1 function cell assay, 15-point titration; series mostly up to 32.9 µM; activity change, negative = inhibition: at the top concentration; further: 0% is about no effect
Excerpt: NIH Chemical Genomics Center [NCGC]
NIH Molecular Libraries Probe Centers Network [MLPCN]
Assay Submitter (PI): Daniel Engel
Influenza is a world-wide public health problem and emerging forms of the virus have the potential to cause a pandemic of equal or greater magnitude to the outbreaks recorded in 1918, 1957 or 1968. Vaccine development is proceeding and there also exist two classes of anti-influenza compounds. However these therapeutic modalities are neither fully effective nor widely enough available to fulfill global needs. In addition their potential usefulness against newly emergent strains is not known. Efforts are needed to develop novel agents against influenza virus, including broad-spectrum agents. Identification of small molecules that inhibit NS1 function either directly or by interfering with specific cellular pathways may be a key to increasing our defense against the virus.
We have miniaturized and optimized a cell based assay in which NS1 from influenza A is expressed in the budding yeast S. cerevisiae. NS1 is a multi-functional protein that counters the host innate immune response and facilitates viral versus cellular gene expression. Expression of NS1 causes a pronounced slow growth phenotype in yeast due to its intrinsic molecular activities. Small molecules that suppress the slow growth phenotype can be identified by a straightforward growth recovery assay using optical density (OD) as the measurement. The same yeast strain not expressing NS1 was used as positive control in the yeast growth recovery assay. The present experiment attempted to confirm the activity of compounds observed in the primary screen.
The yeast S. cerevisiae control and NS1 expressing cells were kindly supplied by laboratory of Dr. Daniel Engel, University of Virginia. Yeast starter cultures were stored in single use aliquots at -80C.
1. Yeast culture medium per liter: 1.2 g Yeast Nitrogen Base (w/out amino acids and Ammonium Sulphate), 5.0g Ammonium Sulphate, 0.77g -URA DO (drop-out) Supplement, adjust pH to 6.0. Adjust to 2% glucose prior to inoculating with yeast.
2. Yeast assay medium: 1.2 g Yeast Nitrogen Base (w/out amino acids and Ammonium Sulphate), 5.0g Ammonium Sulphate, 0.77g -URA DO (drop-out) Supplement, adjust pH to 6.0. Adjust to 2% D-galactose prior to inoculating with yeast.
1. Inoculate 100 mls of yeast culture medium with 1 ml of frozen yeast aliquote. Incubate overnight at 30C, 250RPM.
2. Harvest overnight culture at 4000 RPM and wash pellet with 15 mls H2O 3x.
3. Re-suspend washed pellet in 10 mls of yeast assay medium.
4. Prepare a 1:100 dilution of re-suspended culture in yeast assay medium.
5. Dispense 3.5 ul per well of reagents in step 4 in columns 2-48 in a black clear bottom 1536 well plate.
6. Dispense 3.5 ul per well of yeast assay medium in column 1 only.
7. Transfer 23 nl of compound per well.
8. Dispense 3.5 ul per well of yeast assay medium in columns 1-48.
9. Read plate using Viewlux protocol for optical density 600 (OD600) using excitation filter 600nm.

Row | SMILES | activity change, negative = inhibition
1 | Cc1cccc(N=C2NN=C(c3c[nH]c4ccccc34)CS2)c1 | 16.9% (inactive)
2 | Cc1ccc(-c2ccc(=O)n(CC(=O)NCCCN3CCCCC3)n2)cc1 | -19.9% (inactive)
3 | CC(C)CCN(C(=O)c1csnn1)C(C(=O)NC1CCCC1)c1ccccc1 (stereo unspecified) | -15.7% (inactive)
4 | COc1ccccc1C(=O)Nc1ccnn1C1CCN(C(=O)C(C)(C)C)CC1 | -1.33% (inactive)
5 | COc1ccc(C(C(=O)NC2CCCCC2)N(C(=O)Cc2c[nH]c3ccccc23)c2ccccc2)cc1OC (stereo unspecified) | 29.7% (inactive)
6 | O=C1c2cccc(OCC(=O)N3N=C(c4cccs4)CC3c3ccc(F)cc3)c2CCN1Cc1ccccc1 (stereo unspecified) | 28.4% (inactive)
7 | COc1cccc(OC)c1C(=O)Nc1nnc(C(C)C)s1 | 4.22% (inactive)
8 | Cn1c(CC(=O)Nc2ccccc2)nnc1SCC(=O)c1ccccc1 | 4.39% (inactive)
9 | COc1cc2c(cc1NC(=O)CN1CCN(S(=O)(=O)c3ccc(F)cc3)CC1)oc1ccccc12 | 16.7% (inactive)
10 | CCCc1cc(=O)[nH]c(SCC(=O)c2cc(C)n(CCC)c2C)n1 | 6.56% (inactive)
11 | Cc1cccc([C@@H]2[C@@H]3C(=O)N(Cc4ccccc4)C(=O)[C@@H]3[C@]3(C)C(=O)N(c4ccc(Br)cc4)C(=O)N23)c1 | -14.1% (inactive)
12 | Nc1cccc(-c2cc(-c3ccccc3)nc(-c3cccc(N)c3)n2)c1 | 4.5% (inactive)
13 | COc1ccc(S(=O)(=O)Nc2c(C)n(C)n(-c3ccccc3)c2=O)cc1 | -0.376% (inactive)
14 | Cc1cccc(-n2c(SCC(=O)Nc3cccc(S(=O)(=O)NC4=NCCCCC4)c3)nc3ccccc3c2=O)c1C | 8.8% (inactive)
15 | O=C1NC(=O)N(CCc2ccc(F)cc2)C(=O)/C1=C/C=C/c1ccccc1 | 13.3% (inactive)
16 | COCCn1c(C)cc(C2=NNC(=Nc3ccc(F)cc3)SC2)c1C | 37.6% (inactive)
17 | CCOc1ccc(Nc2nc(Cl)nc(N3CCN(c4ccc(OC)cc4)CC3)n2)cc1 | -29.9% (inactive)
18 | COC(=O)c1c(NC(=O)c2cccs2)sc2c1CCCC2 | -37.7% (inactive)
19 | CC(C(=O)O)N1C(=O)c2cccc3cccc1c23 (stereo unspecified) | 13.3% (inactive)
20 | COCCN1C(=O)c2oc3c(C)cc(C)cc3c(=O)c2C1c1cccc(O)c1 (stereo unspecified) | -16.3% (inactive)
21 | Cc1cc2cc(CNC(=O)c3cccs3)ccc2[nH]1 | 13.7% (inactive)

Row | SMILES | activity change, negative = inhibition
22 | COc1ccc(-n2c(C)cc(C(=O)CSc3nnc(-c4cccs4)o3)c2C)cc1 | -11.5% (inactive)
23 | Cc1ccc2c(c1)N(S(=O)(=O)c1cc(-c3cc(C)no3)ccc1C)CCO2 | -16.2% (inactive)
24 | C1=C(N2CCOCC2)/C(=C/c2nc3ccccc3[nH]2)CC1 | -22% (inactive)
25 | Cc1ccccc1C(OCC(O)CN1CCCCC1CCO)c1ccccc1 (stereo unspecified) | -11.7% (inactive)
26 | CCc1ccc(S(=O)(=O)Nc2cc3c(cc2N2CCCCC2)n(C)c(=O)c(=O)n3C)cc1 | -23.4% (inactive)
27 | CC[C@@H](C)[C@@H](C(=O)N1CCN(C(=O)OC(C)(C)C)CC1)n1cc(CCC(=O)O)nn1 | -1.83% (inactive)
28 | N#Cc1c(-c2cccs2)nc(SCC(=O)c2ccc(Br)cc2)[nH]c1=O | 16.4% (inactive)
29 | CN1CCN(C(=O)COc2ccc(C(C)(C)C)cc2Br)CC1 | -0.237% (inactive)
30 | CC(C)c1c(O)nc(SCCOc2ccc(Cl)cc2)[nH]c1=O | -1.92% (inactive)
31 | Cc1cc(=O)[nH]c(SCc2cc(Cl)ccc2OC(F)F)n1 | -3.15% (inactive)
32 | O=C(CSC1=Nc2ccccc2C2=NC(CC(=O)NCc3ccco3)C(=O)N12)NCc1ccco1 (stereo unspecified) | 25.8% (inactive)
33 | Cc1cc(C)c2cc(CN(Cc3nnnn3Cc3ccc(F)cc3)C3CCCC3)c(=O)[nH]c2c1 | -11.9% (inactive)
34 | O=S(=O)(c1ccc(OCC(O)CN2CCN(c3ccccc3Cl)CC2)cc1)N1CCOCC1 (stereo unspecified) | -29.3% (inactive)
35 | COc1cccc(-n2c(SCC(=O)NC3CCCCC3)nc3n[nH]c(C)c3c2=N)c1 | 6.41% (inactive)
36 | CN(C)c1ccc(/C=C/C(=O)c2ccc(C(C)(C)C)cc2)cc1[N+](=O)[O-] | 8.27% (inactive)
37 | COc1ccc(-c2nc(CS(=O)CC(=O)NCc3ccccn3)c(C)o2)cc1 (stereo unspecified) | 27.1% (inactive)
38 | O=C(O)CC(Cn1cnnn1)c1ccccc1 (stereo unspecified) | 3.43% (inactive)
39 | C[C@@H](C(=O)Nc1ccc2ccccc2c1)[C@@H]1C[C@@]1(C)[C@@H](NC(=O)c1cccnc1)c1ccccc1 | 21.1% (inactive)
40 | COC(=O)C1=C(C)N=C2SC(C)C(=O)N2C1/C=C/c1ccccc1 (stereo unspecified) | -0.327% (inactive)
41 | CCCc1nc2ccccc2c(=O)n1NC(=O)c1c(O)c2ccccc2[nH]c1=O | -16.5% (inactive)
